Laboratory results reported in paper PMC8384837, “Expanding the binding specificity for RNA recognition by a PUF domain”.

Molecular target: PUM1 PUF domain R1-RWS (Homo sapiens, UniProt Q14671 828-1176, S863R;R864W;Q867S)
Assay: yeast three-hybrid, YBZ-1, SC-Leu-His + 0.5 mM 3-AT, 4 days
Conditions: tags: N-Gal4 AD-HA kept; label: inside an RPR1-promoter hybrid RNA with tandem MS2 sites; ssRNA
Summary of the method: (§1)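 The interaction score is the log change in how often each variant appears, from input to selection. Frequencies came from PCR-amplified, Illumina-sequenced repeat regions of Pumilio-1 PUF domain libraries grown in strain YBZ-1 (LexA–MS2 coat fusion, HIS3 reporter) alongside matching RNA elements. Input plates were SC-Leu and selection plates were SC-Leu-His + 0.5 mM 3-AT, each for four days, and the log2 calculation used a pseudocount of 1 where a variant was absent.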

Sequence of PUM1 PUF domain R1-RWS (Q14671 828-1176 S863R/R864W/Q867S): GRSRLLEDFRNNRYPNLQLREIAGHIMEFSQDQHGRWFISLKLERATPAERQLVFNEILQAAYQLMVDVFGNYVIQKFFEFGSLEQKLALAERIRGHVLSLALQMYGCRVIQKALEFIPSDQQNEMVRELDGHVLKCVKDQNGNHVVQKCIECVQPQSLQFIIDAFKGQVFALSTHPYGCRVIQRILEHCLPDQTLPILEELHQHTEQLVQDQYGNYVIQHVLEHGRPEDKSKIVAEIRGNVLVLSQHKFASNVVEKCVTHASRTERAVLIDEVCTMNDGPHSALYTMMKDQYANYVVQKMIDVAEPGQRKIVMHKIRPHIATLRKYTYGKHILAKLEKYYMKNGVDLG

| Sequence | binding signal |
| --- | --- |
| GGCUAGAACUAGUGGAUCCCCCGGCGCCCGGCGGCUCGAGCCCGGGUAAGUGUAAAUGGUCUGCAUGCCGCCGGGCGCCAUGCCUGCAGGUCGACUCUAGAAAACAUG | 1.65 log2 enrichment (interaction score) |
| GGCUAGAACUAGUGGAUCCCCCGGCGCCCGGCGGCUCGAGCCCGGGUAAGUGUAAAUCGUCUGCAUGCCGCCGGGCGCCAUGCCUGCAGGUCGACUCUAGAAAACAUG | 2.83 log2 enrichment (interaction score) |
| GGCUAGAACUAGUGGAUCCCCCGGCGCCCGGCGGCUCGAGCCCGGGUAAGUGUAAAUUGUCUGCAUGCCGCCGGGCGCCAUGCCUGCAGGUCGACUCUAGAAAACAUG | 3.86 log2 enrichment (interaction score) |

Molecular target: PUM1 PUF domain R1-RGT (Homo sapiens, UniProt Q14671 828-1176, S863R;R864G;Q867T)
Assay: as above
Conditions: tags: N-Gal4 AD-HA kept; label: inside an RPR1-promoter hybrid RNA with tandem MS2 sites; ssRNA
Summary of the method: as §1

Sequence of PUM1 PUF domain R1-RGT (Q14671 828-1176 S863R/R864G/Q867T): as the sequence (Q14671 828-1176 S863R/R864W/Q867S) above, with W37G, S40T counted along it

| Sequence | binding signal |
| --- | --- |
| GGCUAGAACUAGUGGAUCCCCCGGCGCCCGGCGGCUCGAGCCCGGGUAAGUGUAAAUGGUCUGCAUGCCGCCGGGCGCCAUGCCUGCAGGUCGACUCUAGAAAACAUG | 1.3 log2 enrichment (interaction score) |
| GGCUAGAACUAGUGGAUCCCCCGGCGCCCGGCGGCUCGAGCCCGGGUAAGUGUAAAUCGUCUGCAUGCCGCCGGGCGCCAUGCCUGCAGGUCGACUCUAGAAAACAUG | 5.04 log2 enrichment (interaction score) |
| GGCUAGAACUAGUGGAUCCCCCGGCGCCCGGCGGCUCGAGCCCGGGUAAGUGUAAAUUGUCUGCAUGCCGCCGGGCGCCAUGCCUGCAGGUCGACUCUAGAAAACAUG | 4.56 log2 enrichment (interaction score) |

Molecular target: PUM1 PUF domain R5-LWA (Homo sapiens, UniProt Q14671 828-1176, C1007L;R1008W;Q1011A)
Assay: as above
Conditions: tags: N-Gal4 AD-HA kept; label: inside an RPR1-promoter hybrid RNA with tandem MS2 sites; ssRNA
Summary of the method: as §1

Sequence of PUM1 PUF domain R5-LWA (Q14671 828-1176 C1007L/R1008W/Q1011A): as the sequence (Q14671 828-1176 S863R/R864W/Q867S) above, with R36S, W37R, S40Q, C180L, R181W, Q184A counted along it

| Sequence | binding signal |
| --- | --- |
| GGCUAGAACUAGUGGAUCCCCCGGCGCCCGGCGGCUCGAGCCCGGGUAAGUGUAAAUAGUCUGCAUGCCGCCGGGCGCCAUGCCUGCAGGUCGACUCUAGAAAACAUG | 1.66 log2 enrichment (interaction score) |
| GGCUAGAACUAGUGGAUCCCCCGGCGCCCGGCGGCUCGAGCCCGGGUAAGUGUUAAUAGUCUGCAUGCCGCCGGGCGCCAUGCCUGCAGGUCGACUCUAGAAAACAUG | 3.28 log2 enrichment (interaction score) |
| GGCUAGAACUAGUGGAUCCCCCGGCGCCCGGCGGCUCGAGCCCGGGUAAGUGUGAAUAGUCUGCAUGCCGCCGGGCGCCAUGCCUGCAGGUCGACUCUAGAAAACAUG | 1.01 log2 enrichment (interaction score) |

Molecular target: PUM1 PUF domain R5-RRP (Homo sapiens, UniProt Q14671 828-1176, C1007R;Q1011P)
Assay: as above
Conditions: tags: N-Gal4 AD-HA kept; label: inside an RPR1-promoter hybrid RNA with tandem MS2 sites; ssRNA
Summary of the method: as §1

Sequence of PUM1 PUF domain R5-RRP (Q14671 828-1176 C1007R/Q1011P): as the sequence (Q14671 828-1176 S863R/R864W/Q867S) above, with R36S, W37R, S40Q, C180R, Q184P counted along it

| Sequence | binding signal |
| --- | --- |
| GGCUAGAACUAGUGGAUCCCCCGGCGCCCGGCGGCUCGAGCCCGGGUAAGUGUCAAUAGUCUGCAUGCCGCCGGGCGCCAUGCCUGCAGGUCGACUCUAGAAAACAUG | 5.07 log2 enrichment (interaction score) |
| GGCUAGAACUAGUGGAUCCCCCGGCGCCCGGCGGCUCGAGCCCGGGUAAGUGUAAAUAGUCUGCAUGCCGCCGGGCGCCAUGCCUGCAGGUCGACUCUAGAAAACAUG | 3.17 log2 enrichment (interaction score) |
| GGCUAGAACUAGUGGAUCCCCCGGCGCCCGGCGGCUCGAGCCCGGGUAAGUGUUAAUAGUCUGCAUGCCGCCGGGCGCCAUGCCUGCAGGUCGACUCUAGAAAACAUG | 4.7 log2 enrichment (interaction score) |
| GGCUAGAACUAGUGGAUCCCCCGGCGCCCGGCGGCUCGAGCCCGGGUAAGUGUGAAUAGUCUGCAUGCCGCCGGGCGCCAUGCCUGCAGGUCGACUCUAGAAAACAUG | 1.27 log2 enrichment (interaction score) |
